Measurements published in PubChem BioAssay (Tox21).
Records with an inconclusive call do not appear. Calls of active or inactive are those of the source. The call rests on the fitted dose curve; in most records, active means well fitted curve in the direction sought with a large enough effect in the repeat runs; inconclusive means weak or mixed curves; inactive means no such curve, though single readings can be large; an effect the other way counts as inactive or inconclusive.

Columns and labels:
[1] = qHTS RealTime-Glo MT Cell Viability Assay in HepG2 cells - 8 hour (AID 1224873); further: nearly all actives have a fitted effect of over 55% in size
Procedure, shortened: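 HepG2 cells (600/well) mixed with RealTime-Glo MT reagent, settled 5 h at 37 C/5% CO2 before compound addition. Nonlytic NanoLuc luminescence from viable-cell prosubstrate reduction read repeatedly during 40 h treatment at 37 C.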

[2] = A CellTox Green Cytotoxicity Assay to monitor cytotoxicity in HEK293 cells - 24 hour (AID 1224875); further: series mostly up to about 77 µM; nearly all actives have a fitted effect of over 45% in size
Procedure, shortened: (§1)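 Each value comes from one timepoint of a single continuous run in which HEK293 cells with CellTox Green were exposed to compound for up to 40 h at 37 C, dye fluorescence rising with cell death.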

[3] = A CellTox Green Cytotoxicity Assay to monitor cytotoxicity in HepG2 cells - 16 hour (AID 1224876); further: nearly all actives have a fitted effect of over 45% in size
Procedure, shortened: (§2)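 Continuous culture of HepG2 cells with a membrane-impermeant DNA dye; rising fluorescence marks dead cells. Compound exposure lasted up to 40 h at 37 C, with reads every 8 h from 0 h.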

[4] = qHTS RealTime-Glo MT Cell Viability Assay in HepG2 cells - 32 hour (AID 1224877); further: nearly all actives have a fitted effect of over 55% in size; further: potency means the concentration at half of the fitted maximal effect
Procedure, shortened: (§3)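 HepG2 cells were seeded at 600 cells/well together with NanoLuc luciferase and a cell-permeant prosubstrate, preincubated 5 h at 37 C/5% CO2, then pin-dosed with compounds in DMSO. Nonlytic luminescence from viable cells was read at each time point.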

[5] = A CellTox Green Cytotoxicity Assay to monitor cytotoxicity in HepG2 cells - 24 hour (AID 1224878); further: nearly all actives have a fitted effect of over 45% in size
Procedure, shortened: as §2

[6] = A CellTox Green Cytotoxicity Assay to monitor cytotoxicity in HepG2 cells - 40 hour (AID 1224879); further: nearly all actives have a fitted effect of over 40% in size
Procedure, shortened: as §2

[7] = A CellTox Green Cytotoxicity Assay to monitor cytotoxicity in HEK293 cells - 32 hour (AID 1224881); further: nearly all actives have a fitted effect of over 40% in size
Procedure, shortened: as §1

[8] = A CellTox Green Cytotoxicity Assay to monitor cytotoxicity in HepG2 cells - 0 hour (AID 1224882); further: nearly all actives have a fitted effect of over 35% in size
Procedure, shortened: as §2

[9] = A CellTox Green Cytotoxicity Assay to monitor cytotoxicity in HepG2 cells - 32 hour (AID 1224883); further: nearly all actives have a fitted effect of over 50% in size
Procedure, shortened: as §2

[10] = A CellTox Green Cytotoxicity Assay to monitor cytotoxicity in HEK293 cells - 8 hour (AID 1224884); further: nearly all actives have a fitted effect of over 35% in size
Procedure, shortened: as §1

[11] = qHTS RealTime-Glo MT Cell Viability Assay in HepG2 cells - 16 hour (AID 1224885); further: nearly all actives have a fitted effect of over 50% in size
Procedure, shortened: as §3

[12] = A CellTox Green Cytotoxicity Assay to monitor cytotoxicity in HEK293 cells - 16 hour (AID 1224888); further: nearly all actives have a fitted effect of over 35% in size
Procedure, shortened: as §1

[13] = qHTS RealTime-Glo MT Cell Viability Assay in HepG2 cells - 0 hour (AID 1224889); further: nearly all actives have a fitted effect of over 50% in size
Procedure, shortened: as §3

[14] = A CellTox Green Cytotoxicity Assay to monitor cytotoxicity in HepG2 cells - 8 hour (AID 1224890); further: nearly all actives have a fitted effect of over 45% in size
Procedure, shortened: as §2

[15] = qHTS assay to identify small molecule antagonists of the estrogen receptor alpha (ER-alpha) signaling pathway using the BG1 cell line in the presence of 0.1 nM 17-beta-estradiol - cell viability counter screen (AID 1259241); further: nearly all actives have a fitted effect of over 40% in size
Procedure, shortened: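 In this screen, hormone-deprived VM7Luc4E2 cells were seeded at 4,000 per well, dosed with compound and 0.1 nM estradiol final, and incubated 22 hr at 37C and 5% CO2; fluorogenic live-cell protease signal reported viability.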

[16] = qHTS assay to identify small molecule antagonists of the androgen receptor (AR) signaling pathway using the MDA cell line in the presence of 0.5 nM R1881 - cell viability counter screen (AID 1259242); further: nearly all actives have a fitted effect of over 45% in size
Procedure, shortened: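 Fluorescence from CellTiter-Fluor, which reports protease activity of live cells, was read 30 min after reagent addition to MDA-kb2 cells that had been incubated 16 hr with compound and 0.5 nM R1881.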

[17] = qHTS RealTime-Glo MT Cell Viability Assay in HEK293 cells - 8 hour (AID 1224887); further: top concentration of the series differs between compounds; nearly all actives have a fitted effect of over 50% in size
Procedure, shortened: (§4)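 qHTS format; HEK293 cells with NanoLuc/prosubstrate reagent, 37 C/5% CO2 for 5 h pre-dosing; compounds 23 nL in DMSO; luminescence at each time point reflects viable cells.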

[18] = qHTS RealTime-Glo MT Cell Viability Assay in HEK293 cells - 24 hour (AID 1224886)
Procedure, shortened: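 HEK293 cells were seeded at 600 cells/well together with NanoLuc luciferase and cell-permeant prosubstrate, preincubated 5 h at 37 C/5% CO2, then given compound in DMSO by pintool. Luminescence from viable-cell prosubstrate reduction was read repeatedly over 40 h.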

[19] = qHTS RealTime-Glo MT Cell Viability Assay in HEK293 cells - 0 hour (AID 1224880)
Procedure, shortened: as §4

[20] = qHTS RealTime-Glo MT Cell Viability Assay in HEK293 cells - 40 hour (AID 1224874); conditions: RealTime-Glo luminescence; max response: hits give low values; further: nearly all actives have a fitted effect of over 50% in size
Procedure, shortened: as §4
On the % scale 0 is the no-effect control and ±100 the full control effect.

CC(=O)Nc1ccc(OCC(O)CNC(C)C)cc1 (stereo unspecified)
inactive: outcome [1] | outcome [2] | outcome [3] | Potency [4] | outcome [5] | Potency [6] | outcome [7] | Potency [8] | Potency [9] | outcome [10] | outcome [11] | outcome [12] | Potency [13] | outcome [14] | outcome [15] | outcome [16]

Cc1cc(C)c(N=Nc2c(O)c(S(=O)(=O)O)cc3cc(S(=O)(=O)O)ccc23)cc1C
inactive: viability change, negative = cytotoxic [1] 5.41% [at 6.97 µM] | activity change [2] 16.7% [at 6.97 µM] | cytotoxicity increase [3] 0.0418% [at 6.97 µM] | activity change, negative = cytotoxic [4] -2.9% [at 6.97 µM] | cytotoxicity [5] -2.84% [at 6.97 µM] | cytotoxicity increase [7] 10.2% [at 6.97 µM] | cytotoxicity [8] 2.93% [at 6.97 µM] | cytotoxicity increase [9] -2.71% [at 6.97 µM] | cytotoxicity increase [10] 0% [at 6.97 µM] | activity change, negative = cytotoxic [11] 0.476% [at 6.97 µM] | activity change [12] 15.4% [at 6.97 µM] | activity change, negative = cytotoxicity [13] 4.39% [at 6.97 µM] | cytotoxicity increase [14] 3.92% [at 6.97 µM] | activity change, negative = cytotoxicity [15] -12.4% [at 8.39 µM] | viability change, negative = cytotoxic [16] -3.59% [at 8.39 µM]

CC1=C(C/C=C(\C)CCC[C@H](C)CCC[C@H](C)CCCC(C)C)C(=O)c2ccccc2C1=O
inactive: outcome [1] | outcome [2] | outcome [3] | Potency [4] | outcome [5] | Potency [6] | outcome [7] | Potency [9] | outcome [10] | outcome [11] | Potency [17] | Potency [13] | outcome [14] | outcome [15] | outcome [16]

C1CCC2=NCCCN2CC1
inactive: outcome [1] | outcome [2] | outcome [3] | Potency [4] | outcome [5] | Potency [6] | outcome [7] | Potency [8] | Potency [9] | outcome [10] | outcome [11] | Potency [18] | Potency [17] | outcome [12] | Potency [13] | outcome [14] | outcome [16]

Nc1ccn([C@@H]2O[C@H](CO)[C@@H](O)[C@@H]2O)c(=O)n1
inactive: outcome [1] | outcome [2] | outcome [3] | Potency [4] | outcome [5] | Potency [6] | Potency [19] | outcome [7] | Potency [8] | Potency [9] | outcome [10] | Potency [18] | Potency [17] | outcome [12] | Potency [13] | outcome [14] | outcome [15] | outcome [16]

Nc1ccn([C@@H]2O[C@H](CO)[C@@H](O)C2O)c(=O)n1 (stereo partly specified)
inactive: outcome [1] | outcome [2] | outcome [3] | Potency [4] | outcome [5] | Potency [6] | Potency [19] | outcome [7] | Potency [9] | outcome [10] | outcome [11] | Potency [17] | outcome [12] | Potency [13] | outcome [14] | outcome [15] | outcome [16]

CNCC(O)c1ccc(O)c(O)c1 (stereo unspecified)
inactive: outcome [1] | outcome [2] | outcome [3] | Potency [4] | outcome [5] | Potency [19] | outcome [7] | Potency [8] | Potency [9] | outcome [10] | outcome [11] | Potency [18] | Potency [17] | outcome [12] | Potency [13] | outcome [14] | outcome [15] | outcome [16]

O=CN(CCO)CCO
inactive: outcome [1] | outcome [2] | outcome [3] | Potency [4] | outcome [5] | Potency [6] | Potency [19] | outcome [7] | Potency [8] | Potency [9] | outcome [10] | outcome [11] | Potency [18] | Potency [17] | Potency [13] | outcome [14] | outcome [15] | outcome [16]

CCCCCCCCCCCCCCCCCCO
inactive: outcome [1] | outcome [2] | outcome [3] | Potency [4] | outcome [5] | Potency [19] | outcome [7] | Potency [8] | Potency [9] | outcome [10] | outcome [11] | Potency [18] | Potency [17] | Potency [13] | outcome [14] | outcome [16]

CN1CC(=O)N/C1=N/C(=O)Nc1cccc(Cl)c1
inactive: outcome [1] | outcome [2] | outcome [3] | Potency [4] | outcome [5] | Potency [6] | outcome [7] | Potency [8] | Potency [9] | outcome [10] | outcome [11] | Potency [18] | Potency [17] | outcome [12] | Potency [13] | outcome [14] | outcome [15] | outcome [16]

[K+]
active: Potency [4] 49 µM
inactive: max response [20] 21.2% | outcome [2] | outcome [3] | outcome [5] | Potency [6] | outcome [7] | Potency [9] | outcome [11] | Potency [18] | Potency [17] | outcome [12] | Potency [13] | outcome [14] | outcome [16]

CC1=NN(c2cccc(S(=O)(=O)O)c2)C(=O)C1
inactive: max response [20] 2.46% | outcome [2] | outcome [3] | Potency [4] | outcome [5] | Potency [6] | Potency [19] | outcome [7] | Potency [8] | Potency [9] | outcome [10] | outcome [11] | Potency [18] | Potency [17] | Potency [13] | outcome [14] | outcome [15] | outcome [16]
